PubChem BioAssay
Values joined by “and” are separate entries in the source; they are usually repeats but may differ in a detail not shown here. Identical values can stand only once. For some assays here: Measured potencies and affinities stand elsewhere. Active and inactive are the calls of the source. Unless noted, no rule for the calls is given here.

Columns and labels:
[1] = blockers of polyQ-driven CASP3 activation – cell-based (AID 1583); conditions: polyglutamine-induced caspase-3 activation, cell assay; stronger effect = higher value;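 tested at 10 µM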
[2] = yeast 75Q aggregation reduction – 75Q-TubU reporter (AID 1593); conditions: Yeast 75Q polyglutamine aggregation reporter
[3] = restoration of touch response, mutant HTT neurons – whole organism, C. elegans mechanosensory neurons, N-terminal huntingtin (AID 1599); conditions: C. elegans polyQ-huntingtin mechanosensory neurons, stronger effect = higher value
[4] = blockers of cytochrome c efflux from mitochondria – biochemical, purified mitochondria (AID 1603); conditions: stronger effect = lower value;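 also: mouse liver mitochondria challenged with calcium chloride; signal normalized to the plate average as 100%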
[5] = polyglutamine aggregate formation blockers (AID 1604); conditions: polyglutamine-induced protein aggregation inhibition assay; stronger effect = higher value; tested at 2.5 µM
[6] = glutamate transport activators, MN-1 cells, MN-1 cell line (AID 1612); conditions: MN-1 motor neuron cells, stronger effect = higher value;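 also: tested at 1 µM final; 0% = mean of DMSO vehicle wells on each plate; positive means more glutamate uptake than control and negative means less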
[7] = 75Q-TubH aggregate inhibition, S. cerevisiae, yeast (AID 1616); conditions: S. cerevisiae 75Q-TubH polyglutamine aggregation suppression; stronger effect = higher value
[8] = signal quenchers or enhancers, Cy5 substrate/SSB – biochemical, NIH Clinical Collection, E. coli SSB, artefact control for HCV NS3 helicase inhibitor project (AID 743268); conditions: Cy5-oligo bound E. coli SSB, fluorescence interference
[9] = test system: Hepatitis C virus NS3 helicase; experiment: blockers of NS3h binding to DNA – biochemical, fluorescence polarization, NIH Clinical Collection, primary screen (AID 743270); conditions: NS3 helicase binding to Cy5-dT15 DNA, stronger effect = higher value, concentration not given here
[10] = molecular target: Single-stranded DNA-binding protein (Escherichia coli (strain K12)) (UniProt P0AGE0); experiment: SSB-ssDNA binding inhibitors – biochemical, fluorescence polarization, NIH Clinical Collection, counter-screen for HCV NS3 helicase inhibitor project (AID 743271; in the data active = inhibition above about 28%); conditions: E. coli SSB-DNA binding, stronger effect = higher value, concentration not given here
[11] = compounds distorting NS3 helicase fluorescence signal – biochemical, NIH Clinical Collection, artefact control for HCV NS3 helicase inhibitor project (AID 743272); conditions: fluorescence interference counterscreen, HCV NS3 helicase assay; stronger effect = lower value;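 also: HCV NS3 helicase with a Cy5 labelled single stranded DNA probe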
[12] = modulation of C. elegans fzo-1 (AID 1259413);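 also: fzo-1 mutant C. elegans worms in liquid wells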; conditions: C. elegans fzo-1 modulator screen, mean read-out; stronger effect = higher value
[13] = galactose survival enhancers in mitochondrial complex I cybrids – cell-based, galactose medium, ATP luminescence, primary screen (AID 1645843;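 active = z-score of at least 1.8 in each of two replicates, scored against plate mean and spread of sample wells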;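 also: positive z means more ATP and so rescue of galactose-driven cybrid death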); conditions: complex I mutant cybrid cells, 72 h, stronger effect = higher value
F380Y/beta1 = experiment: BK channel mutant inhibitors and activators – cell-based, U2OS BacMam, thallium flux, beta subunits, selectivity assay, profiling panel (AID 1259406;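 active = thallium flux through the channel raised or lowered by more than 3 SD from vehicle-only wells, actives on both sides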;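 also: initial slope of Thallos dye fluorescence rise after thallium is added; log ratio against the mean of 0.3% DMSO vehicle wells on the same plate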); conditions: U2OS BacMam BK variants, at 30 µM
F380Y/beta4 = experiment: as above; conditions: U2OS BacMam BK variants, at 30 µM
R275C/beta4 = experiment: as above; conditions: U2OS BacMam BK variants, at 30 µM
R275C/Slo1WT/beta2 = experiment: as above; conditions: U2OS BacMam BK variants, at 30 µM
[14] = compounds altering viability of human ES cells (AID 493140); conditions: human embryonic stem cell survival screen; stronger effect = higher value;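 also: cells exposed to compounds for four days before counting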
[15] = P. berghei load reduction in hepatocytes – cell-based, HepG2, luciferase luminescence, HepG2 viability, primary screen (AID 624349; in the data active = parasite load remaining mostly below about 12%, no sharp cut-off; inactive = mostly above about 10%;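 also: 100% = mean of DMSO negative control wells on the same plate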); conditions: P. berghei liver stage in HepG2, luciferase luminescence, concentration not given here; parasite load remaining: stronger effect = lower value; viability: measured here: HepG2 viability without parasites
[16] = blockers of cellular phospholipid synthesis – cell-based, LOPAC library, screen 4, primary screen (AID 1347384); conditions: animal cells, phospholipid biosynthesis inhibition screen; at 10 µM

CCOC(=O)[C@H](CCc1ccccc1)N[C@@H](C)C(=O)N1Cc2ccccc2C[C@H]1C(=O)O
3.41%: glutamate uptake change [6]
1.04: score [2]
37.2%: inhibition of aggregation [5]
inactive: fluorescence ratio [8] 1.02 | inhibition [9] -8.64% | inhibition [10] -0.48% | fluorescence ratio [11] 1.04 | mean signal [12] 206 | z-score [13] 0.72 and 0.435 | log fold change Tl+ flux (F380Y/beta1) -0.0839 | log fold change Tl+ flux (F380Y/beta4) -0.00668 | log fold change Tl+ flux (R275C/beta4) 0.0169 | log fold change Tl+ flux (R275C/Slo1WT/beta2) 0.0209
20.2%: inhibition [1]
0.82: cytochrome c release ratio [4]
4.28: rescue above control [3]
1.35: aggregation suppression score [7]

Cc1cccc(Nc2ccncc2S(=O)(=O)NC(=O)NC(C)C)c1
83% and 88.5% and 82%: viability [15]
inactive: survival [14] 8.33 | parasite load remaining [15] 136% and 72.2% and 143% | fluorescence ratio [8] 1.01 | inhibition [9] -1.19% | inhibition [10] -0.1% | fluorescence ratio [11] 1.02 | mean signal [12] 241 | z-score [13] 1.21 | log fold change Tl+ flux (F380Y/beta1) 0.0627 | log fold change Tl+ flux (F380Y/beta4) -0.0278 | log fold change Tl+ flux (R275C/beta4) 0.029 | log fold change Tl+ flux (R275C/Slo1WT/beta2) 0.0277

CC(COc1ccccc1)NC(C)C(O)c1ccc(O)cc1 (centres undefined)
103% and 49.4% and 92.3%: viability [15]
inactive: survival [14] 10.8 | parasite load remaining [15] 51.4% and 31.5% and 101% | fluorescence ratio [8] 1 | inhibition [9] -4.09% | inhibition [10] 1.81% | fluorescence ratio [11] 0.91 | mean signal [12] 247 | z-score [13] 0.74 | log fold change Tl+ flux (F380Y/beta1) 0.0456 | log fold change Tl+ flux (F380Y/beta4) 0.0762 | log fold change Tl+ flux (R275C/beta4) 0.0625 | log fold change Tl+ flux (R275C/Slo1WT/beta2) 0.0192

COc1cc([C@@H]2c3cc4c(cc3[C@H](O)[C@H]3COC(=O)[C@H]23)OCO4)cc(OC)c1OC
107% and 103% and 113%: viability [15]
inactive: survival [14] 0.917 | parasite load remaining [15] 94.8% and 112% and 73% | fluorescence ratio [8] 1.01 | inhibition [9] -0.45% | inhibition [10] 1.05% | fluorescence ratio [11] 1.03 | mean signal [12] 221 | z-score [13] 0.5 | log fold change Tl+ flux (F380Y/beta1) 0.00363 | log fold change Tl+ flux (F380Y/beta4) 0.0253 | log fold change Tl+ flux (R275C/beta4) 0.0119 | log fold change Tl+ flux (R275C/Slo1WT/beta2) 0.00946

C[C@]12CCC(=O)C=C1CC[C@@H]1[C@@H]2[C@@H](O)C[C@@]2(C)[C@H]1CC[C@]2(O)C(=O)COC(=O)CCC(=O)O
105%: viability [15]
inactive: parasite load remaining [15] 82.9% | fluorescence ratio [8] 0.99 | inhibition [9] -1.36% | inhibition [10] -0.48% | fluorescence ratio [11] 1 | mean signal [12] 257 | z-score [13] -0.315 | log fold change Tl+ flux (F380Y/beta1) -0.0186 | log fold change Tl+ flux (F380Y/beta4) 0.0128 | log fold change Tl+ flux (R275C/beta4) -0.0484 | log fold change Tl+ flux (R275C/Slo1WT/beta2) -0.0271

Cc1cccc(CN2CCN(C(c3ccccc3)c3ccc(Cl)cc3)CC2)c1 (centres undefined)
active: fluorescence ratio [8] 0.1 | log fold change Tl+ flux (F380Y/beta1) -0.208 | log fold change Tl+ flux (F380Y/beta4) -0.141
1.9: score [2]
7.71%: inhibition [1]
63.4%: inhibition of aggregation [5]
1.73: rescue above control [3]
17.6%: glutamate uptake change [6]
0.33: cytochrome c release ratio [4]
inactive: survival [14] 3.33 | inhibition [9] -3.18% | inhibition [10] 7.91% | fluorescence ratio [11] 0.96 | mean signal [12] 222 | z-score [13] -1.5 | log fold change Tl+ flux (R275C/beta4) -0.091 | log fold change Tl+ flux (R275C/Slo1WT/beta2) -0.00698
1.86: aggregation suppression score [7]

CCS(=O)(=O)CCn1c([N+](=O)[O-])cnc1C
inactive: survival [14] 3.33 | fluorescence ratio [8] 0.97 | inhibition [9] -0.22% | inhibition [10] 1.18% | fluorescence ratio [11] 0.92 | mean signal [12] 232 | z-score [13] 0.655 and 0.575 | log fold change Tl+ flux (F380Y/beta1) 0.0365 | log fold change Tl+ flux (F380Y/beta4) -0.041 | log fold change Tl+ flux (R275C/beta4) -0.0453 | log fold change Tl+ flux (R275C/Slo1WT/beta2) -0.0158

CN[C@@H]1[C@H](O)[C@H](NC)[C@H]2O[C@@]3(O)C(=O)C[C@@H](C)O[C@H]3O[C@@H]2[C@H]1O
1.46: aggregation suppression score [7]
inactive: survival [14] 3.25 | fluorescence ratio [8] 1.06 | inhibition [9] -5% | inhibition [10] -4.29% | fluorescence ratio [11] 1.01 | z-score [13] 0.84 and 1 | log fold change Tl+ flux (F380Y/beta1) 0.00447 | log fold change Tl+ flux (F380Y/beta4) 0.0229 | log fold change Tl+ flux (R275C/beta4) 0.0437 | log fold change Tl+ flux (R275C/Slo1WT/beta2) -0.0137
1.49: score [2]
14.3%: inhibition of aggregation [5]
0.85: cytochrome c release ratio [4]
-0.34%: glutamate uptake change [6]
16.9%: inhibition [1]
0.75: rescue above control [3]

Cc1onc(-c2ccccc2)c1-c1ccc(S(N)(=O)=O)cc1
inactive: parasite load remaining [15] 163% and 88.9% | fluorescence ratio [8] 1 | inhibition [9] -1.19% | inhibition [10] -2.41% | fluorescence ratio [11] 0.93 | mean signal [12] 275 | z-score [13] -0.505 | log fold change Tl+ flux (F380Y/beta1) 0.0307 | log fold change Tl+ flux (F380Y/beta4) 0.0618 | log fold change Tl+ flux (R275C/beta4) 0.0327 | log fold change Tl+ flux (R275C/Slo1WT/beta2) -0.0445
90.7% and 71.3%: viability [15]

C[C@]12CCC(=O)C=C1CC[C@@H]1[C@@H]2[C@@H](O)C[C@@]2(C)[C@H]1CC[C@]2(O)C(=O)CO
inactive: survival [14] 5.5 | fluorescence ratio [8] 0.95 | inhibition [9] 0.45% | inhibition [10] 5.62% | fluorescence ratio [11] 0.93 | mean signal [12] 278 | outcome [16] | z-score [13] 0.565 and 0.385 and -0.22 | log fold change Tl+ flux (F380Y/beta1) 0.0243 | log fold change Tl+ flux (F380Y/beta4) 0.00205 | log fold change Tl+ flux (R275C/beta4) -0.0399 | log fold change Tl+ flux (R275C/Slo1WT/beta2) 0.0266

C[C@H](CCC(=O)O)[C@H]1CC[C@H]2[C@@H]3C(=O)C[C@@H]4CC(=O)CC[C@]4(C)[C@H]3CC(=O)[C@]12C
inactive: parasite load remaining [15] 41.4% and 59.6% | fluorescence ratio [8] 0.97 | inhibition [9] 3.28% | inhibition [10] 2.76% | fluorescence ratio [11] 0.9 | mean signal [12] 247 | log fold change Tl+ flux (F380Y/beta1) -0.0273 | log fold change Tl+ flux (F380Y/beta4) -0.0104 | log fold change Tl+ flux (R275C/beta4) 0.0134 | log fold change Tl+ flux (R275C/Slo1WT/beta2) -0.0176
47.4% and 73.1%: viability [15]
